Test results taken from PubChem BioAssay.
Where “and” joins values, the source holds several entries; their conditions need not be identical. Identical values can stand only once. Calls of active or inactive are those of the source.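 How the source made its calls, unless noted: active means inhibition at or above 50% relative to wild type and mutant plate controls; inactive means inhibition below 50%.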

What was measured:
[1] = inhibitors of TNFa-induced NFkB p65 translocation, primary screen, imaging, HUVEC, MLSMR starter and 10KST1 sets (AID 438;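 active means inhibition above 20% together with a positive visual image hit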;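 further: compound added about 3h40 before a 20 min TNFalpha stimulation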;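 on inhibition: signal is the nuclear over cytoplasmic p65 intensity ratio per well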); conditions: HUVEC TNFa-induced p65 nuclear translocation; cell count: measured here: nuclei count (cytotoxicity indicator), at 2.08 µM; inhibition: at 2 µM, stronger effect = higher value, 0% TNFa-plus-vehicle, 100% no-TNFa wells
[2] = reduction of polyQ htt aggregates in cells – imaging, exon1htt(103Q)mCFP cells, high-content imaging, primary screen (AID 483;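 active means visual image review flags a hit and inhibition of aggregation exceeds 20%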;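 further: compound exposure lasted 3 days before fixation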;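 on nuclei count: percent of the per-plate median nuclei count of sample wells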); conditions: exon1htt(103Q)mCFP cell line, aggregate imaging, at 2 µM; inhibition of aggregation: stronger effect = higher value; nuclei count: measured here: cell count, toxicity
[3] = endothelial E-selectin expression blockers – imaging, HUVEC, immunofluorescence, MLSMR starter and 10KST1 sets, primary screen (AID 487;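 active means visually confirmed hit in the image check and inhibition above 20%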;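 on inhibition: signal is fraction of cell area covered by stained E-selectin grains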;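 on nuclei count: 100% = median nuclei count of all wells on the same plate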); conditions: HUVEC TNFalpha-induced E-selectin immunofluorescence imaging, at 2 µM; inhibition: stronger effect = higher value; nuclei count: measured here: cell number, toxicity
[4] = Primary imaging screen for DUSP6 inhibitors that restore phospho-Erk in transfected HeLa cells, chemical complementation (AID 609;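 active means compounds giving at least 50% inhibition in the cell-based MKP-3 phosphatase rescue imaging test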;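 on inhibition: phospho-Erk level distribution per well compared with pooled transfected vehicle control wells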); conditions: HeLa MKP-3 transfected, phospho-Erk imaging KS statistic, at 10 µM, cells stimulated with TPA for 15 min
[5] = biological target: Dual specificity protein phosphatase 6 (Homo sapiens) (UniProt Q16828); assay: as above; conditions: HeLa MKP-3 transfected, phospho-Erk imaging KS statistic; at 10 µM; stronger effect = higher value; cells stimulated with TPA for 15 min
Chain of Dual specificity protein phosphatase 6 (Homo sapiens) (Q16828 whole entry, looked up): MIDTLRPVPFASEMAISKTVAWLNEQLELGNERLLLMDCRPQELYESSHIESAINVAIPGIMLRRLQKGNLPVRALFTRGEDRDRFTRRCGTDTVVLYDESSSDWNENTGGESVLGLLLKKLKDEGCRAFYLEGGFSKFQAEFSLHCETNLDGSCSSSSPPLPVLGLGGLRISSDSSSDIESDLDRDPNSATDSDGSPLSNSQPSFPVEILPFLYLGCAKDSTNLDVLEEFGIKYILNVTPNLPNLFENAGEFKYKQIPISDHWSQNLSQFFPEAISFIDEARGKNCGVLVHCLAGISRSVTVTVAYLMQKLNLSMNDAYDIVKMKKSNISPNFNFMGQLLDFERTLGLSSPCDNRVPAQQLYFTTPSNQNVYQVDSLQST

[6] = biological target: Voltage-gated potassium channel subunit beta-2 (Rattus norvegicus) (UniProt P62483); assay: inhibitors of rat Kvbeta2 reductase activity – biochemical, NADPH fluorescence, primary screen (AID 622;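 active means fluorescence slope higher than the sample average by over 3 SD, cut at about -0.22 in these data, passing the limit was not always enough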;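 further: slope of raw intensity against log time taken from 70 to 1610 s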); conditions: recombinant KvBeta, 4-cyanobenzaldehyde reduction, at 10 µM, stronger effect = higher value
Chain of Voltage-gated potassium channel subunit beta-2 (Rattus norvegicus) (P62483 whole entry, looked up): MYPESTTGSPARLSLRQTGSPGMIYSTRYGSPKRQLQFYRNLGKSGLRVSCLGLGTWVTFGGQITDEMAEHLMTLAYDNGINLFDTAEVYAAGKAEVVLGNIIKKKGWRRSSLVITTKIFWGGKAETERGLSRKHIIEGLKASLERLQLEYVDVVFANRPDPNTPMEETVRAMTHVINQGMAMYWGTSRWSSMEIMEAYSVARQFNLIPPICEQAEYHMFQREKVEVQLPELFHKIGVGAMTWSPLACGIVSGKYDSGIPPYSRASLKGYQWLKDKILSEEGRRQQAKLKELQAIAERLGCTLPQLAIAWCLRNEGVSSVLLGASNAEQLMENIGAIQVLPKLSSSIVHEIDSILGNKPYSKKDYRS

[7] = biological target: Voltage-gated potassium channel subunit beta-2 (Rattus norvegicus) (UniProt P62483); assay: enhancers of rat Kvbeta2 NADPH turnover – biochemical, NADPH fluorescence, primary screen (AID 623;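 active means NADPH fluorescence slope more negative than the mean of all samples by about 3 SD, 99.7% confidence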;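 further: fluorescence intensity change per second fitted from 20 to 320 s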); conditions: Recombinant KvBeta, NADPH fluorescence decrease slope, 10 min; at 10 µM; stronger effect = lower value
[8] = biological target: Alpha-2C adrenergic receptor (Homo sapiens) (UniProt P18825); assay: compounds altering alpha2C-coupled GIRK flux – cell-based, HEK293 alpha2C/GIRK1/2, thallium flux, primary screen (AID 624;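 active means fluorescence slope after compound addition differing from the mean of all screened samples at 99.7% confidence, in either direction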;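 further: slope of fluorescence ratio to pre-addition baseline per second over 15 to 24 s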); conditions: thallium flux BTC fluorescence, at 10 µM, actives lie on both sides
Chain of Alpha-2C adrenergic receptor (Homo sapiens) (P18825 whole entry, looked up): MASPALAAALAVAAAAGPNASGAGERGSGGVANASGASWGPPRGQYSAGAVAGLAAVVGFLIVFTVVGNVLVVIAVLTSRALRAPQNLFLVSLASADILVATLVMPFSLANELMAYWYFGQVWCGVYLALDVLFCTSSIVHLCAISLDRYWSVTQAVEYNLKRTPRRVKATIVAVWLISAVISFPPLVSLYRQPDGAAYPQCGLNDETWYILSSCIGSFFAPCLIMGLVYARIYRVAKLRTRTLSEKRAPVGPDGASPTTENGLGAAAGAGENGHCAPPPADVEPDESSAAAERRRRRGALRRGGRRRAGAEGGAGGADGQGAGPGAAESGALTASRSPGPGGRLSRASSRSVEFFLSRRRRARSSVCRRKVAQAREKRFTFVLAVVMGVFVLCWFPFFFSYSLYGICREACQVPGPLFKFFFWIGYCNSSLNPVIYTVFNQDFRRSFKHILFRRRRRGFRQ

[9] = inhibitors of larval lipid processing in zebrafish, primary screen, whole organism, PED6 fluorescence, gall bladder and intestine (AID 686;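 active means a full or partial loss of lipid-probe fluorescence in the fish gall bladder, intestine or both, judged by eye; inactive means no fluorescence loss, or compound toxic to the fish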;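 further: larvae 5 to 7 days old with five fish per well; signal comes from phospholipase A2 cleavage of quenched PED6 carried via bile; overnight exposure to compound and PED6 before scoring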); conditions: Zebrafish larvae PED6 lipid processing, fluorescence scoring; screened at 20 µM (by protocol)
[10] = loss of swimming-algae plug formation – whole organism, Chlamydomonas reinhardtii, WT vs cilia-less mutant, absorbance, 96-well, primary screen (AID 463189); conditions: Chlamydomonas reinhardtii gravitaxis, OD600 absorbance, 2 days; at 10 µM; stronger effect = higher value;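 further: 0% = wild type cc124 cells in DMSO and 100% = ciliumless bld1 mutant cells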
[11] = blockers of RIG-like receptor reporter activation – cell-based, Sendai virus stimulus, luciferase, 10K MLSCN set, TLR/RLR signaling modifier project, primary screen (AID 602276;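 active means inhibition at or above 50% at 10 µM; inactive means inhibition below 50%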;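 further: firefly luciferase from ISG56 promoter only with Renilla not read in this screen; 0% = Sendai virus plus DMSO and 100% = medium plus DMSO without virus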); conditions: HEK293 RL24 IRF3 luciferase reporter, at 10 µM, stronger effect = higher value
[12] = TLR3 IRF3 reporter activation blockers – cell-based, poly I:C stimulus, luciferase, 10K MLSCN set, primary screen (AID 602277;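 active means inhibition of the reporter signal at or above 50%; inactive means inhibition below 50%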); conditions: HEK293-TLR3 RL24 IRF3 luciferase reporter, at 10 µM, stronger effect = higher value
[13] = measured here: cell density z-score
[14] = measured here: nuclear c-Myc green intensity z-score
[15] = measured here: nuclear pErk red intensity z-score, stronger effect = higher value

Structure (SMILES)	cell count [1]	inhibition [1]	inhibition of aggregation [2]	nuclei count [2] [%]	inhibition [3]	nuclei count [3] [%]	z-score [4, 13]	z-score [4, 14]	z-score [4, 15]	inhibition [5]	fluorescence slope [6]	NADPH fluorescence slope [7]	slope [8]	outcome [9]	inhibition [10]	inhibition [11]	inhibition [12]
Cc1cc(C)n(-c2nnc(C)n2/N=C/c2ccccc2F)n1	592	-10% (inactive)	-14.2% (inactive)	107	-75.7% (inactive)	153	0.554	1.09	-0.737	9.82% (inactive)	-0.53 (inactive)	-4.2e-05 (inactive)	0.00446 (inactive)	inactive	5.75% (inactive)	13.6% (inactive)	22% (inactive)
CCN1CCN(c2nc3c(C)cccn3c(=O)c2/C=C(\C#N)S(=O)(=O)c2ccccc2)CC1	501	-1.7% (inactive)	-13.4% (inactive)	108	-71.1% (inactive)	118	0.894	-1.58	2.23	3.5% (inactive)	-0.517 (inactive)	-1.8e-05 (inactive)	0.00181 (inactive)	inactive	18.9% (inactive)	9.29% (inactive)	23.8% (inactive)
OCCNC1=NCCN1	552	-6.3% (inactive)	28.8% (active)	104	-4.8% (inactive)	146	-0.706	-1.05	0.931	-3.98% (inactive)	-0.523 (inactive)	-7.4e-05 (inactive)	0.00539 (inactive)	inactive	-5.29% (inactive)	17.3% (inactive)	20.3% (inactive)
O=C(NC1CCS(=O)(=O)C1)N1CCCCC1 (stereo not given)	486	0.6% (inactive)	-3.3% (inactive)	106	-68.8% (inactive)	126	-0.342	1.35	0.612	1.6e-07% (inactive)	-0.485 (inactive)	-6.6e-05 (inactive)	0.00544 (inactive)	inactive	-28.4% (inactive)	11.2% (inactive)	18.8% (inactive)
COc1ccc(OC)c(C2C(C#N)=C(N)Oc3cc(C)[nH]c(=O)c32)c1 (stereo not given)	544	-31.7% (inactive)	19.9% (inactive)	88.9	-48.5% (inactive)	122	-0.908	-1.31	-0.529	-7.86% (inactive)	-0.536 (inactive)	-5e-05 (inactive)	0.00618 (inactive)	inactive	15.7% (inactive)	13.1% (inactive)	-12.4% (inactive)
O=C(O)/C=C/c1ccc(O)c(O)c1	613	4% (inactive)	8.3% (inactive)	103	-48.2% (inactive)	116	-0.618	-0.142	-0.455	10.2% (inactive)	-0.453 (inactive)	-6.6e-05 (inactive)	0.00437 (inactive)	inactive	-2.7% (inactive) and 27.7% (inactive)	8.79% (inactive)	43.2% (inactive)
COc1ccc(NC(=O)CSC2=C(C#N)C(c3ccco3)C3=C(CCCC3=O)N2)c(OC)c1 (stereo not given)	429	1.6% (inactive)	-5.2% (inactive)	95.8	-47.9% (inactive)	104	-1.49	0.542	0.619	13.4% (inactive)	-0.456 (inactive)	-9.4e-06 (inactive)	0.00706 (inactive)	inactive	26.6% (inactive)	17.5% (inactive)	18.8% (inactive)
COC(=O)c1ccc(C2NC(C(=O)O)CS2)cc1 (stereo not given)	652	-14.6% (inactive)	3.9% (inactive)	107	-8.7% (inactive)	139	-0.228	-1.99	-1.57	-9.66% (inactive)	-0.4 (inactive)	-2.2e-05 (inactive)	0.00581 (inactive)	inactive	5.15% (inactive)	14.2% (inactive)	18.9% (inactive)
Cc1cc(C)n(CC(=O)n2c3c(c4ccccc42)CCCC3)n1	515	-6.5% (inactive)	13.5% (inactive)	99.3	-92.5% (inactive)	130	-0.283	1.41	0.335	-1.98% (inactive)	-0.53 (inactive)	-3.4e-05 (inactive)	0.0062 (inactive)	inactive	-0.753% (inactive)	-7.05% (inactive)	1.75% (inactive)
CC(=O)[C@@]1(O)CC[C@H]2[C@@H]3C[C@H](C)C4=CC(=O)CC[C@]4(C)[C@H]3CC[C@@]21C	734	-6.2% (inactive)	0.8% (inactive)	108	-107% (inactive)	113	1.42	-0.494	-1.54	3.45% (inactive)	-0.486 (inactive)	-0.000112 (inactive)	0.0052 (inactive)	inactive	-2.53% (inactive)	-4.16% (inactive)	43.2% (inactive)
